Data: the supplement of paper PMC8728848
This is one part of a sample in which the strongest signals are shown more often than they occur.

How the values were obtained:
Test in all cases: glycan array binding signal (z-score within array); higher = stronger binding
Settings in all cases: glycan notation: IUPAC condensed, linker removed
[1] = target: Fuc(a1-2)Gal(b1-3)GalNAc(a1-3)[Fuc(a1-2)]Gal(b1-4)GlcNAc
Method in brief: (§1)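 The binding signal is a Z-score computed within each array. Data were drawn from 3228 arrays in the Consortium for Functional Glycomics database, restricted to those with a known protein sequence. Scores were averaged over arrays of the same protein sequence at different concentrations or buffers, and over linkers, and negative values can be taken as non-binding.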

[2] = target: Fuc(a1-2)Gal(b1-3)GlcNAc(b1-3)[Gal(b1-4)GlcNAc(b1-6)]Gal(b1-4)Glc
Method in brief: as §1

[3] = target: Fuc(a1-2)Gal(b1-4)GlcNAc(b1-6)GalNAc
Method in brief: as §1

[4] = target: Fuc(a1-2)Gal3S(b1-4)GlcNAc
Method in brief: as §1

Fuc(a1-2)[Gal(a1-3)]Gal = target: Fuc(a1-2)[Gal(a1-3)]Gal
Method in brief: as §1

[5] = target: Fuc(a1-2)[GalNAc(a1-3)]Gal(b1-3)GlcNAc
Method in brief: as §1

Fuc(a1-4)GlcNAc = target: Fuc(a1-4)GlcNAc
Method in brief: as §1

[6] = target: Gal(a1-3)Gal(b1-3)GlcNAc(b1-6)GalNAc
Method in brief: as §1

[7] = target: Gal(a1-3)Gal(b1-4)GlcNAc(b1-2)Man(a1-3)[Gal(a1-3)Gal(b1-4)GlcNAc(b1-2)Man(a1-6)]Man(b1-4)GlcNAc(b1-4)GlcNAc
Method in brief: as §1

Gal(b1-3)GalNAc = target: Gal(b1-3)GalNAc
Method in brief: as §1

[8] = target: Gal(b1-3)GalNAc(a1-3)[Fuc(a1-2)]Gal(b1-4)Glc
Method in brief: as §1

[9] = target: Gal(b1-3)GlcNAc(b1-2)Man(a1-3)[Gal(b1-3)GlcNAc(b1-2)Man(a1-6)]Man(b1-4)GlcNAc(b1-4)GlcNAc
Method in brief: as §1

[10] = target: Gal(b1-3)GlcNAc(b1-2)[Gal(b1-3)GlcNAc(b1-6)]Man(a1-6)[Gal(b1-3)GlcNAc(b1-2)Man(a1-3)]Man(b1-4)GlcNAc(b1-4)GlcNAc
Method in brief: as §1

[11] = target: Gal(b1-3)GlcNAc(b1-3)Gal(b1-3)GlcNAc
Method in brief: as §1

[12] = target: Gal(b1-3)[GlcNAc(b1-6)]GalNAc
Method in brief: as §1

[13] = target: Gal(b1-3)[Neu5Ac(a2-6)]GlcNAc(b1-4)Gal(b1-4)Glc
Method in brief: as §1

[14] = target: Gal(b1-4)GlcNAc(b1-3)Gal(b1-3)GalNAc
Method in brief: as §1

[15] = target: Gal(b1-4)GlcNAc(b1-3)Gal(b1-4)GlcNAc(b1-2)[Gal(b1-4)GlcNAc(b1-3)Gal(b1-4)GlcNAc(b1-6)]Man(a1-6)[Gal(b1-4)GlcNAc(b1-3)Gal(b1-4)GlcNAc(b1-2)Man(a1-3)]Man(b1-4)GlcNAc(b1-4)[Fuc(a1-6)]GlcNAc
Method in brief: as §1

[16] = target: Gal(b1-4)GlcNAc(b1-3)Gal(b1-4)GlcNAc(b1-3)Gal(b1-4)GlcNAc(b1-2)Man(a1-3)[Gal(b1-4)GlcNAc(b1-3)Gal(b1-4)GlcNAc(b1-3)Gal(b1-4)GlcNAc(b1-2)Man(a1-6)]Man(b1-4)GlcNAc(b1-4)[Fuc(a1-6)]GlcNAc
Method in brief: as §1

[17] = target: Gal(b1-4)GlcNAc(b1-3)Gal(b1-4)GlcNAc(b1-3)Gal(b1-4)GlcNAc(b1-2)[Gal(b1-4)GlcNAc(b1-3)Gal(b1-4)GlcNAc(b1-3)Gal(b1-4)GlcNAc(b1-6)]Man(a1-6)[Gal(b1-4)GlcNAc(b1-3)Gal(b1-4)GlcNAc(b1-3)Gal(b1-4)GlcNAc(b1-2)Man(a1-3)]Man(b1-4)GlcNAc(b1-4)[Fuc(a1-6)]GlcNAc
Method in brief: as §1

[18] = target: Gal(b1-4)GlcNAc(b1-3)[Fuc(a1-3)GlcNAc(b1-6)]Gal(b1-4)Glc
Method in brief: as §1

[19] = target: Gal(b1-4)GlcNAc(b1-6)GalNAc
Method in brief: as §1

[20] = target: Gal(b1-4)GlcNAc(b1-6)[Gal(b1-3)]GalNAc
Method in brief: as §1

[21] = target: GalNAc(b1-3)Gal(a1-4)Gal(b1-4)GlcNAc(b1-3)Gal(b1-4)Glc
Method in brief: as §1

GalNAc(b1-3)GalNAc = target: GalNAc(b1-3)GalNAc
Method in brief: as §1

[22] = target: GalNAc3S(b1-4)[Fuc(a1-3)]GlcNAc
Method in brief: as §1

[23] = target: Glc(a1-6)Glc(a1-6)Glc(a1-6)Glc
Method in brief: as §1

Glc(b1-4)Glc = target: Glc(b1-4)Glc
Method in brief: as §1

GlcA(b1-6)Gal = target: GlcA(b1-6)Gal
Method in brief: as §1

[24] = target: GlcNAc(b1-3)Gal(b1-4)GlcNAc(b1-2)[GlcNAc(b1-3)Gal(b1-4)GlcNAc(b1-6)]Man(a1-6)[GlcNAc(b1-3)Gal(b1-4)GlcNAc(b1-2)Man(a1-3)]Man(b1-4)GlcNAc(b1-4)GlcNAc
Method in brief: as §1

[25] = target: GlcNAc(b1-3)Gal(b1-4)GlcNAc(b1-3)Gal(b1-4)GlcNAc(b1-3)Gal(b1-4)GlcNAc(b1-2)Man(a1-3)[GlcNAc(b1-3)Gal(b1-4)GlcNAc(b1-3)Gal(b1-4)GlcNAc(b1-3)Gal(b1-4)GlcNAc(b1-2)Man(a1-6)]Man(b1-4)GlcNAc(b1-4)GlcNAc
Method in brief: as §1

[26] = target: GlcNAc(b1-3)Gal(b1-4)GlcNAc(b1-3)Gal(b1-4)GlcNAc(b1-3)Gal(b1-4)GlcNAc(b1-2)[GlcNAc(b1-3)Gal(b1-4)GlcNAc(b1-3)Gal(b1-4)GlcNAc(b1-3)Gal(b1-4)GlcNAc(b1-6)]Man(a1-6)[GlcNAc(b1-3)Gal(b1-4)GlcNAc(b1-3)Gal(b1-4)GlcNAc(b1-3)Gal(b1-4)GlcNAc(b1-2)Man(a1-3)]Man(b1-4)GlcNAc(b1-4)[Fuc(a1-6)]GlcNAc
Method in brief: as §1

[27] = target: GlcNAc(b1-3)Gal(b1-4)GlcNAc(b1-3)Gal(b1-4)GlcNAc(b1-3)Gal(b1-4)GlcNAc(b1-3)Gal(b1-4)GlcNAc(b1-2)Man(a1-3)[GlcNAc(b1-3)Gal(b1-4)GlcNAc(b1-3)Gal(b1-4)GlcNAc(b1-3)Gal(b1-4)GlcNAc(b1-3)Gal(b1-4)GlcNAc(b1-2)Man(a1-6)]Man(b1-4)GlcNAc(b1-4)GlcNAc
Method in brief: as §1

[28] = target: GlcNAc(b1-3)Gal(b1-4)GlcNAc(b1-3)Gal(b1-4)GlcNAc(b1-3)GalNAc
Method in brief: as §1

[29] = target: GlcNAc(b1-3)[GlcNAc(b1-6)]Gal(b1-4)GlcNAc
Method in brief: as §1

GlcNAc(b1-4)GlcNAc = target: GlcNAc(b1-4)GlcNAc
Method in brief: as §1

[30] = target: Man(a1-2)Man(a1-3)[Man(a1-2)Man(a1-6)]Man
Method in brief: as §1

[31] = target: Man(a1-3)[Man(a1-6)]Man(b1-4)GlcNAc(b1-4)[Fuc(a1-6)]GlcNAc
Method in brief: as §1

[32] = target: Neu5Ac(a2-3)Gal(b1-3)GalNAc6S
Method in brief: as §1

[33] = target: Neu5Ac(a2-3)Gal(b1-3)]Neu5Ac(a2-3)Gal(b1-4)]GlcNAc
Method in brief: as §1

[34] = target: Neu5Ac(a2-3)Gal(b1-4)GlcNAc(b1-3)Gal(b1-4)GlcNAc(b1-3)Gal(b1-4)GlcNAc(b1-2)Man(a1-3)[Neu5Ac(a2-3)Gal(b1-4)GlcNAc(b1-3)Gal(b1-4)GlcNAc(b1-3)Gal(b1-4)GlcNAc(b1-2)Man(a1-6)]GalNAc
Method in brief: as §1

[35] = target: Neu5Ac(a2-3)Gal(b1-4)GlcNAc(b1-6)[Gal(b1-3)]GalNAc
Method in brief: as §1

[36] = target: Neu5Ac(a2-3)Gal(b1-4)[Fuc(a1-3)]GlcNAc6S
Method in brief: as §1

[37] = target: Neu5Ac(a2-3)[GalNAc(b1-4)]Gal(b1-4)Glc
Method in brief: as §1

[38] = target: Neu5Ac(a2-6)Gal(b1-4)GlcNAc(b1-2)Man(a1-3)[GlcNAc(b1-4)][Neu5Ac(a2-6)Gal(b1-4)GlcNAc(b1-2)Man(a1-6)]Man(b1-4)GlcNAc(b1-4)GlcNAc
Method in brief: as §1

[39] = target: Neu5Ac(a2-6)Gal(b1-4)GlcNAc(b1-2)Man(a1-6)Man(b1-4)GlcNAc(b1-4)GlcNAc
Method in brief: as §1

[40] = target: Neu5Ac(a2-6)Gal(b1-4)GlcNAc(b1-3)Gal(b1-4)GlcNAc(b1-3)Gal(b1-4)GlcNAc(b1-2)Man(a1-3)[Neu5Ac(a2-6)Gal(b1-4)GlcNAc(b1-3)Gal(b1-4)GlcNAc(b1-3)Gal(b1-4)GlcNAc(b1-2)Man(a1-6)]GalNAc
Method in brief: as §1

[41] = target: Neu5Ac(a2-6)Gal(b1-4)GlcNAc(b1-3)Gal(b1-4)GlcNAc(b1-3)[Neu5Ac(a2-6)Gal(b1-4)GlcNAc(b1-3)Gal(b1-4)GlcNAc(b1-6)]GalNAc
Method in brief: as §1

[42] = target: Neu5Ac(a2-6)Gal(b1-4)GlcNAc(b1-3)Gal(b1-4)[Fuc(a1-3)]GlcNAc(b1-3)Gal(b1-4)[Fuc(a1-3)]GlcNAc
Method in brief: as §1

Neu5Ac(a2-6)GalNAc = target: Neu5Ac(a2-6)GalNAc
Method in brief: as §1

[43] = target: Neu5Ac(a2-8)Neu5Ac(a2-3)Gal(b1-4)GlcNAc
Method in brief: as §1

[44] = target: Neu5Gc(a2-3)Gal(b1-4)GlcNAc
Method in brief: as §1

Neu5Gc(a2-6)GalNAc = target: Neu5Gc(a2-6)GalNAc
Method in brief: as §1

B1: MpAFP NterminalRI GFP (Marinomonas primoryensis) (protein)
chain: MSDNQFPFATLGNAIGFITKLDGSVTVQSIDGQERVLKLGDPIFFGETVLTGGSGSVTIAFVDGTDVVIGGDSIVEMTDEIYNTGDNEDLVADSSSEIDALQNAILAGDDPTLIQDAPAAGNTLADQQRVDVSIERNDNSAQAGFGVDTQSSLPTYGYDTDNGNGGQATEREYSAPSLSRTLNQSPLLEHHHHHH
[1]
  glycan array binding signal (z-score): -0.525
[2]
  glycan array binding signal (z-score): -0.221
[3]
  glycan array binding signal (z-score): 1.68
[4]
  glycan array binding signal (z-score): -0.495
Fuc(a1-2)[Gal(a1-3)]Gal
  glycan array binding signal (z-score): -0.494
[5]
  glycan array binding signal (z-score): -0.215
Fuc(a1-4)GlcNAc
  glycan array binding signal (z-score): 2.46
[6]
  glycan array binding signal (z-score): -0.446
[7]
  glycan array binding signal (z-score): -0.164
Gal(b1-3)GalNAc
  glycan array binding signal (z-score): -0.228
[8]
  glycan array binding signal (z-score): -0.422
[9]
  glycan array binding signal (z-score): -0.119
[10]
  glycan array binding signal (z-score): -0.305
[11]
  glycan array binding signal (z-score): -0.424
[12]
  glycan array binding signal (z-score): -0.473
[13]
  glycan array binding signal (z-score): -0.565
[14]
  glycan array binding signal (z-score): -0.412
[15]
  glycan array binding signal (z-score): 4.16
[16]
  glycan array binding signal (z-score): 0.649
[17]
  glycan array binding signal (z-score): 2.76
[18]
  glycan array binding signal (z-score): -0.081
[19]
  glycan array binding signal (z-score): -0.473
[20]
  glycan array binding signal (z-score): 0.083
[21]
  glycan array binding signal (z-score): -0.509
GalNAc(b1-3)GalNAc
  glycan array binding signal (z-score): -0.576
[22]
  glycan array binding signal (z-score): -0.39
[23]
  glycan array binding signal (z-score): -0.16
Glc(b1-4)Glc
  glycan array binding signal (z-score): 0.784
GlcA(b1-6)Gal
  glycan array binding signal (z-score): -0.407
[24]
  glycan array binding signal (z-score): 6.32
[25]
  glycan array binding signal (z-score): 6.83
[26]
  glycan array binding signal (z-score): 2.6
[27]
  glycan array binding signal (z-score): 0.255
[28]
  glycan array binding signal (z-score): -0.344
[29]
  glycan array binding signal (z-score): -0.441
GlcNAc(b1-4)GlcNAc
  glycan array binding signal (z-score): 4.84
[30]
  glycan array binding signal (z-score): 2.93
[31]
  glycan array binding signal (z-score): -0.195
[32]
  glycan array binding signal (z-score): -0.078
[33]
  glycan array binding signal (z-score): -0.531
[34]
  glycan array binding signal (z-score): 2.98
[35]
  glycan array binding signal (z-score): 3.31
[36]
  glycan array binding signal (z-score): -0.574
[37]
  glycan array binding signal (z-score): -0.63
[38]
  glycan array binding signal (z-score): -0.202
[39]
  glycan array binding signal (z-score): -0.385
[40]
  glycan array binding signal (z-score): 1.24
[41]
  glycan array binding signal (z-score): -0.027
[42]
  glycan array binding signal (z-score): -0.212
Neu5Ac(a2-6)GalNAc
  glycan array binding signal (z-score): -0.388
[43]
  glycan array binding signal (z-score): -0.655
[44]
  glycan array binding signal (z-score): -0.632
Neu5Gc(a2-6)GalNAc
  glycan array binding signal (z-score): 3.75
